This experiment relates to HepG2. Description: GSK_TCMDC: Percent inhibition of human HepG2 cell line. Test compounds present at 10uM. It counts as functional.
Molecule `CO/C(=C\C=C\c1cc2cc(Cl)c(Cl)cc2[nH]1)C(=O)NCCCN1CCCC[C@@H]1C` returned an Inhibition of 33%.

Molecule `Cc1cccc2nc(-c3cccc(-c4cccc(NC(=O)c5ccc(C(N)=O)cc5)c4)c3)[nH]c12` registered an Inhibition of 25%. `CC(C)(C)CCN1CCC(NC(=O)c2ccc(-c3cccc(C(F)(F)F)c3)s2)CC1.O=C(O)C(F)(F)F`: the Inhibition came to 95%. With `O=C(/C=C/c1ccc(Cl)c(Cl)c1)N1CCC(CN2CCC(Cc3nc4ccccc4[nH]3)CC2)CC1` the figure was 34%. `CN1CCC(NCc2ccc(-c3cccc(S(=O)(=O)NCC4CCCO4)c3)cc2)CC1.O=C(O)C(F)(F)F` (stereo not given) yielded an Inhibition of 8%. In the case of `CCNc1cc(C(=O)N[C@@H](Cc2ccccc2)[C@H](O)CNC(C)Cc2cccc(Cl)c2)cc(N2CCCCS2(=O)=O)c1.Cl` (stereo not given in full), the Inhibition is 0%. `O=[N+]([O-])c1cc(C(c2ccc(O)c([N+](=O)[O-])c2)C(Cl)(Cl)Cl)ccc1O` displayed an Inhibition of 2%.

The molecule `Cc1ccc(CNc2ccc3ncc(-c4cccc(C(=O)NCCN(C)C)c4)n3n2)c(C)c1` came in with an Inhibition of 97%. Under `Cc1nnc(-c2cccc(Nc3ccnc4cc(-c5nccs5)ccc34)c2)o1.Cl` stands 38%; under `O=C(O)C(F)(F)F.O=[N+]([O-])c1cccc(CNCC2CCN(CCc3ccccc3)CC2)c1`, 15%.

`COc1ccc(CNCc2ccc(-c3ccc(-c4nc5cc(C(F)(F)F)ccc5[nH]4)cc3)cc2)cc1.O=C(O)C(F)(F)F`: the Inhibition is 75%. With `CC1(C)CNCc2cc(NC(=O)/C=C/c3ccc(Cl)cc3)ccc21.Cl`, the Inhibition is on record as 23%. Take `CN1CCCN(Cc2ccc(-c3cccc(NC(=O)c4cccc(F)c4)c3)cc2)CC1.O=C(O)C(F)(F)F`: the Inhibition was found to be 28%. Molecule `CC(C)COc1ccc(Cl)cc1Nc1nc(-c2nc3ccccc3[nH]2)cs1.Cl` gave an Inhibition of 2%. With `CCC(O)c1ccc(Br)cc1NC(=O)c1cccc(Cl)c1` (stereo not given) the figure was 0%; with `O=C(Nc1ccc(C(F)(F)F)cc1)NC1CCN(c2ccnc3cc(Cl)ccc23)C1.O=C(O)C(F)(F)F` (stereo not given), 20%; with `O=C(/C=C/c1ccc(Cl)cc1)NCCCCCN1CCCN(C(=O)Nc2cccc(Cl)c2)CC1`, 19%. For `CCCc1ccc(NC(=O)c2ccc(CN3CCCN(CC4CCCCC4)CC3)cc2)cc1.O=C(O)C(F)(F)F`, the Inhibition stood at 49%. With `Cc1[nH]c(C)c(-c2ccc(OCc3ccc(F)cc3)nc2)c(=O)c1Br` the figure was 41%; with `Cc1cc2c(NC(=O)NC3CCN(Cc4ccc(Cl)c(Cl)c4)CC3)cccc2cn1.Cl`, 11%; with `COCCCNC(=O)[C@H]1CNCCN1C(=O)c1ccccc1.O=C(O)C(F)(F)F`, 53%. Molecule `CC(=O)c1cc(N2CCOCC2)ccc1N` displayed an Inhibition of 7%. In turn, `CC(C)CCN1CCC(Oc2ccc(NC(=O)c3ccccc3)cc2Cl)CC1.O=C(O)C(F)(F)F` yielded an Inhibition of 17%.

Take `O=C(NC1CCN(Cc2ccccc2)CC1)c1cccc(-c2nc3ccc(Cl)cc3[nH]2)c1`: the Inhibition was found to be 6%. The molecule `Cc1cccc2nc(-c3cccc(-c4ccc(NC(=O)C5CC(=O)Nc6ccccc65)cc4)c3)[nH]c12` (stereo not given) showed an Inhibition of 15%. Consider `CC(C)COc1ccc(Cl)cc1Cc1nc(-c2nc3cccc(CN4CCN(C)CC4)c3[nH]2)cs1`, for which the Inhibition stood at 15%. With `O=C(O)C(F)(F)F.O=S(=O)(Nc1ccc(-c2ccc(CN3CCCC3)cc2)cc1)c1cccc2cccnc12`, the Inhibition is on record as 37%. Molecule `COc1ccc(-c2cccc(NC(=O)c3cccc(Cl)c3)c2)cc1CN1CCC(O)CC1.O=C(O)C(F)(F)F` had an Inhibition of 38%. Consider `Cl.O=c1cc(NCCCNCc2csc(Br)c2Sc2ccc(Cl)cc2)[nH]c2ccccc12`, for which the Inhibition was 5%. With `Cc1ccc(Cn2c(N3CCC(C(=O)NCc4cccs4)CC3)nc3ccccc32)cc1`, the Inhibition is given as 0%. With `N=C(N)Nc1nc(CCCCCCCCc2csc(NC(=N)N)n2)cs1` the figure was 27%; with `CN(C)c1ccc(CN2CCC(NC(=O)c3ccc(-c4cccc(Cl)c4)s3)CC2)cc1.O=C(O)C(F)(F)F`, 65%. Under `Cc1cccc(Cl)c1S(=O)(=O)N1CCCCC(c2ccc(C(F)(F)F)cc2)=N1` stands 5%. Turning to `CCCCCCCCN1CCCN(C(=O)c2cccc(NC(=O)Nc3ccc4ccccc4c3)c2)CC1.O=C(O)C(F)(F)F`, the Inhibition is on record as 39%. With `COc1cccc2c1CCN(CCN1CCC(CNC(=O)c3ccc(-c4ccc(C#N)cc4)cc3)CC1)C2` the figure was 57%.

As for `CC1(CCCCN2CCC(c3c[nH]c4cnccc34)CC2)C(=O)Nc2cccc(Cl)c21` (stereo not given), the Inhibition came to 26%. Turning to `COc1ccc2nccc([C@@H](O)CN3CCC(NC(=O)c4ccc(-c5ccc(C#N)cc5)cc4)CC3)c2c1`, the Inhibition is on record as 42%. For the molecule `CC(=O)OC[C@H]1O[C@@H](C#Cc2ccccc2)[C@H](OC(C)=O)[C@@H](OC(C)=O)[C@@H]1OC(C)=O`, the Inhibition is listed as 5%.

`Cn1c(-c2ccccc2)cc2c3c(=O)cc(C(F)(F)F)[nH]c3ccc21`: the Inhibition turned out to be 21%. On to `Cc1cc(N[C@@H](CC(C)C)C(=O)NCc2cccs2)nc(NCCc2cccs2)n1.O=C(O)C(F)(F)F`, for which the Inhibition is recorded as 0%.

One may read the Inhibition as the percentage by which the read-out fell short of the control. A higher Inhibition goes with a response far below the control.

(Values after ChEMBL document CHEMBL1157539, “Thousands of chemical starting points for antimalarial lead identification” (Nature, 2010).)
